104 compounds from ChEMBL document CHEMBL4513216, “Probing the Open Global Health Chemical Diversity Library for Multistage-Active Starting Points for Next-Generation Antimalarials” (ACS Infect Dis, 2020) can be followed below.

The whole screen tested about 68,000 compounds, of which about 2,700 (4%) showed an effect of 50% or more. The sample as a whole holds a higher share of strong results than the screen did.

The experiment relates to Plasmodium berghei. Kind of experiment: Screen against P. berghei liver stage (PbLuc), transformed with Luciferase, at 2uM. It counts as functional, HepG2. The settings on record: tested at 2 uM.
As to `COc1cccc(Cn2c(C)c(C)oc2=O)c1OC`, the INHIBITION is listed as 23.87%.
For `O=C(CCO)N1C[C@H]2CN(c3ccccc3)C(=O)[C@H]2C1` the value was 54.01%.
In the case of `Cc1nc(C2CCCN2Cc2ccon2)no1` (centres undefined) it was 1.63%; in that of `CCN1CC[C@@]2(C(=O)N3CCOCC3)CCN(C(=O)NC)CC[C@@H]12`, 19.42%; in that of `CSCCc1n[nH]c2c1CN(S(=O)(=O)c1cn(C)c(C)n1)CC2`, 41.07%.
For `Cn1cnc2c1CCN(CC(=O)N(Cc1ccccc1F)C1CC1)C2` the value was 18.99%.
As for `COCC(=O)NC1(c2cccc(C(F)(F)F)c2)CCC1`, the INHIBITION is on record as 24.82%.
In the case of `O=C(CC1COCCN1C(=O)c1cscn1)c1ccccc1` (centres undefined) it was 5.43%.
In the case of `Cc1nc(N2C[C@H]3CC[C@@H](C2)N3)nc2cc(S(C)(=O)=O)ccc12` it was 77.42%; in that of `CCCNC(c1cccnc1)c1ccc(F)cc1F` (centres undefined), -3.32%.
In the case of `O=C(O)c1cc(-c2cccs2)nc2c(Br)cnn12` it was -11.83%.
As for `NCCc1cccc(CN2CCN(c3cccc(Cl)c3)C(=O)C2)c1`, the INHIBITION is 31.35%.
Take `COc1ccc(F)c(CN2CCCC(O)(CNCC(C)(C)C)C2=O)c1` (centres undefined): the INHIBITION is on record as 70.81%.
For `COc1ccccc1-c1ccccc1CC1(C(=O)O)CCNCC1` the value was -18.15%; for `CCOC(=O)c1nc(CN2CCC(NC(=O)C(C)C)CC2)cs1`, -3.25%; for `O=C(Nc1ccccc1)c1ccc2c(c1)C1(CCCCC1)CN2`, -9.98%.
In the case of `CCc1nnc(CN2CCC(C3CCCCCN3C(C)=O)CC2)o1` (centres undefined) it was -5.58%; in that of `Cc1cc(C)cc(C(=O)N2CCCN(CC(N)=O)CC2)c1`, 16.13%.
Take `COc1cccc(CNC(=O)N2CCCC(Cn3cc(CN)nn3)C2)c1` (centres undefined): the INHIBITION is 76.82%.
For `Cc1cc(N2CCCC(c3nncn3C3CC3)C2)ncn1` (centres undefined) the value was -23.49%; for `O=C(CCN1CCCCO1)N1CCC(CO)(CCc2ccccc2)CC1`, 12.56%; for `O=C1[C@@H]2CCN(Cc3ccoc3)C[C@@H]2OCCN1Cc1cccnc1`, -32.67%.
For `CCCn1nc2c(cc1=O)CN(Cc1cc(C)on1)CC2`, the INHIBITION was determined as -1.79%.
In the case of `CC1CCc2nc(NS(=O)(=O)c3cnn(C)c3)sc2C1` (centres undefined) it was 54.52%; in that of `COc1ccc(NC(=O)N2CCC(c3noc(C)n3)CC2)cc1C`, -30.88%.
As for `OCCOc1ccc(NCc2cc(F)cc3cccnc23)cn1`, the INHIBITION is 45.56%.
In the case of `OCC(CO)Nc1ccc2c(Cl)ccc(Cl)c2n1` it was 34.55%; in that of `CSc1nc2ncc3c(=O)n(CCN4CCCCC4)ccc3n2n1`, 8.9%; in that of `CCC(Cn1ccc2[nH]c(=O)c(C#N)cc2c1=O)OC` (centres undefined), 0.03%.
In the case of `CS(=O)(=O)N1CCN2C(=O)N(C3CCOCC3)C[C@H]2C1`, the INHIBITION is 35.89%.
In the case of `COCC(NC(=O)c1cc(NC(C)=O)ccc1Cl)c1ccccn1` (centres undefined) it was 29.13%; in that of `CCCN(CCOC)C(=O)c1cc(Cn2c(C)nc3ccccc32)[nH]n1`, -8.53%; in that of `O=C(CCN1C[C@@H]2CC[C@H]1CN(c1ncccn1)C2)NCc1ccco1`, 22.27%.
On to `Cn1nnnc1SC1CCN(c2ccccc2Cl)C1=O` (centres undefined), for which the INHIBITION was 4.99%.
In the case of `CN(C)C(C(=O)N1CCCC1)c1ccccc1F` (centres undefined), the INHIBITION was -12.23%.
Take `O=C(Nc1ccc(I)cc1C(=O)NCCN1CCOCC1)c1ccco1`: the INHIBITION was -54.79%.
In the case of `CN(C)C(CNC(=O)NCc1cc[nH]n1)c1ccco1` (centres undefined) it was 53.61%; in that of `Cc1nc(-c2ccccc2C)n(CC(=O)NC(C)C2CC2)n1` (centres undefined), 12.66%.
Turning to `Cc1cc(C)nc(N2CCN(Cc3nccn3C)CC2)n1`, the INHIBITION stood at 5.78%.
`Cc1cc(CN2Cc3ccccc3CC2c2nnc(C)o2)on1` (centres undefined): the INHIBITION is 21.91%.
For `O=C(CN1C=Nc2ccccc2S1(=O)=O)NC1CCCCC1` the value was -4.97%; for `Cc1nc(N)cc(C2CCN2CCOc2ccccc2)n1` (centres undefined), -43.34%; for `Cc1nc(NC(=O)CN2CCc3c(nc(C(C)C)n3C)C2)sc1C`, -1.14%.
For `Cc1ccc2c(n1)N(CCN(C)C)CCN(C(=O)c1cccs1)C2` the value was -29.61%; for `CCOc1ccc(C(=O)NCCCNc2ncccn2)cc1`, 50.59%; for `O=C([C@H]1C[C@H]2OCC[C@H]2N(CC2CC2)C1)N1CCCC1`, 63.14%.
For the compound `Cc1ccc(C)c(NC(=O)Cn2nc(C)c(C#N)c2N)c1`, the INHIBITION is reported as -15.17%.
Turning to `CCc1ncc(C(=O)NCC2CCN(Cc3ccncc3)CC2)cn1`, the INHIBITION is on record as -6.29%.
Take `Cn1ccc(CN2CCC(CC(=O)NC3CCCC3)CC2)cc1=O`: the INHIBITION stood at -17.37%.
For `Cc1cccc(NC(=O)C2CSCN2C(=O)c2cnccn2)c1C` (centres undefined) the value was -1.85%; for `CS(=O)(=O)N1CCO[C@@H]2CCN(C(=O)c3cccs3)CC[C@H]21`, 51.36%; for `CCc1cc(NCc2ccccc2CN2CCCC2)n2ncnc2n1`, -23.61%.
In the case of `COc1ccc2cnn(CC(=O)NC3CCCC3)c(=O)c2c1OC` it was 45.14%; in that of `O=C(c1ccc2c(c1)[nH]c(=O)n2C1CCC(O)CC1)N1CCOCC1` (centres undefined), 42.8%; in that of `CN(C)CCN1CCC2(CCN(C(=O)c3ccc(F)cc3)CC2)C1=O`, -16.42%.
For `Cc1ncc(CN2CCOC(c3ccc(-c4ccccc4F)cn3)C2)s1` (centres undefined), the INHIBITION is recorded as 48.08%.
As for `O=C(C1CCOCC1)N1C[C@H](OCc2cccnc2)[C@H]2COC[C@H]21`, the INHIBITION stood at 26.19%.
In the case of `CSC1(CNC(=O)c2ccn(-c3ccccc3F)n2)CCOCC1` it was -5.41%; in that of `CN(CC(N)=O)S(=O)(=O)c1ccc(F)cc1F`, 0.44%; in that of `Cc1ncncc1-c1ccnc(N(C)C)n1`, 22.5%.
As to `CCN1C[C@H]2C3(CCN(C(C)=O)CC3)CC[C@@]2(C(=O)N(C)C)C1`, the INHIBITION was 17.47%.
For `COC(=O)c1sc2cccc(F)c2c1CNC(=O)C1CCOC1` (centres undefined) the value was 33.02%; for `CCc1ccc2c(c1)C(CCNC(=O)CSC(F)(F)F)C(=O)N2` (centres undefined), 26.51%; for `CC(C)=CCS(=O)(=O)Cc1ccn(-c2cccc(F)c2)n1`, 58.14%.
For `CCC(CC)NC(=O)c1ccc2nnc(C3CCN(C(C)=O)C3)n2c1` (centres undefined) the value was 30.75%.
In the case of `CCCc1ccc(CN2CCC3(CCC(=O)N(CCCOC)C3)CC2)o1` it was -26.08%.
Regarding `O=C(C[C@@H]1COC[C@H]2CN(C(=O)c3cccnc3)C[C@@H]12)N1CCOCC1`, the INHIBITION is 22.89%.
For `CNC(=O)CN1CCOCC12CCN(CCc1ccccc1)CC2` the value was 53.08%.
For `Cc1cnn(CC(C)NCc2ccccc2OCc2cccnc2)c1` (centres undefined) the value was 50.05%; for `Cc1nc(-c2cccnc2)ncc1C(=O)N1CCCCC(N)C1` (centres undefined), 6.22%.
For the compound `C[C@@H]1CN(C(=O)CCc2nncn2C)C[C@@]1(O)C1CCC1`, the INHIBITION is reported as 52.08%.
For `CN(Cc1ccccc1F)C(C(N)=O)c1ccccc1` (centres undefined) the value was 24.62%.
For the compound `CC(C)NC(=O)N1CCC2(CC(C(=O)NCc3cccnc3)=NO2)C1` (centres undefined), the INHIBITION is given as -7.01%.
For `Cc1nc(-c2c(-c3ccccc3)ncn2CCCN2CCOCC2)c[nH]1` the value was 64.9%; for `O=S1(=O)CCN2C(=N1)Oc1ccc(Cl)cc12`, 22.96%.
For `CCCS(=O)(=O)NC(=O)c1ccc(CC)o1`, the INHIBITION is 10.48%.
Take `O=C(NCC1CC1)C1CN(c2ncccn2)Cc2ccnn2C1` (centres undefined): the INHIBITION turned out to be 64.37%.
In the case of `COc1c(CNC2CCCN(c3ncccn3)C2)c(C(C)C)nn1C` (centres undefined) it was 56.02%; in that of `CN(C)c1cc2c(nn1)CCN(C(=O)c1cc3c(s1)CCCC3)C2`, 28.39%.
With `c1cncc(CNCCc2cccs2)c1`, the INHIBITION is recorded as -10.44%.
For `CN(CCO)CC1COCCN1C(=O)CCC1CCCC1` (centres undefined) the value was 69.06%; for `Cc1ccc2[nH]c(=O)c(CNCCCN3CCOCC3)cc2c1`, 22.39%; for `O=C1NC2(CCN(Cc3ccc(F)cc3)CC2)CC1c1ccncc1` (centres undefined), -26.22%.
In the case of `COC(=O)CC(NC(=O)c1ccc(OC)cc1OC)c1cccs1` (centres undefined), the INHIBITION is 27.47%.
In the case of `Cc1ccc(OCC(C)NS(C)(=O)=O)cc1` (centres undefined) it was 41.84%; in that of `CCN(C(=O)c1cc2c([nH]c1=O)CCCC2=O)C1CCCCC1`, -58.06%.
For `CCc1nc(CN2CCCN(C(=O)c3ccccc3)CC2)cs1`, the INHIBITION is listed as -10.44%.
On to `Cc1ccc(CN2CCn3c(CNC(=O)c4cccn4C)cnc3C2)s1`, for which the INHIBITION was -40.86%.
For `Cn1nccc1CN1CCOC(c2cccc(Nc3ccccn3)n2)C1` (centres undefined), the INHIBITION is reported as -88.78%.
In the case of `COCC(c1cccc(C(F)(F)F)c1)N(C)C(=O)c1cc(C)no1` (centres undefined) it was -23.4%; in that of `CN(CCOc1cccc(Cl)c1)Cc1nnc(C(C)(C)C)o1`, -19%; in that of `CCc1nnc2n1CCN(C(=O)c1ccc3nc(C)c(C)nc3c1)C2`, -72.78%.
For `CC(=O)Nc1ccc(CN2CCCC(c3cc4ncccc4[nH]3)C2)cc1` (centres undefined) the value was 50.68%.
For `COc1ccc(C2(NCc3c(C)nc4c(C)cccn34)CCCC2)cc1` the value was -43.11%.
For `Cc1nsc(NC2CCOC3(CCCCC3)C2)n1` (centres undefined), the INHIBITION is 62%.
Regarding `Cc1ccc(CN[C@@H]2CO[C@H](CNS(=O)(=O)c3ccccc3)[C@H]2O)cc1`, the INHIBITION was -6.18%.
In the case of `COC(=O)CN(C(=O)c1ccc(Cl)o1)c1cccc(F)c1` it was 34.65%.
For `COc1cc(NC(=O)c2nc3ccccc3n(C)c2=O)cc(OC)c1` the value was -1.01%; for `O=C(CCC1CCCO1)NCc1ccccc1Cn1cncn1` (centres undefined), 64.16%; for `C[C@@H]1CN(C(=O)CCc2cnn(C)c2)C[C@@]1(O)C1CCC1`, 11.33%.
As for `Cc1cccc2c1ccn2CCC(=O)Nc1c2c(nn1C)CSC2`, the INHIBITION is 13.65%.
In the case of `COCC(=O)N1CCC2(CC1)COC(COCc1ccccn1)C2` (centres undefined) it was 37.41%; in that of `O=S(=O)(Cc1ccccc1F)NCCCN1CCCCC1`, 21.18%; in that of `O=C(c1c(F)cc(Br)cc1F)N1CCc2cnccc21`, -62.99%.
